Results reported in PubChem BioAssay (EPA / NIEHS).
Results filed as inconclusive are left out. Calls of active or inactive are those of the source. The calls were made as follows, unless noted: active = hit-call score of the fitted dose curve at least 0.9, where 1 is the maximum; inactive = score below 0.9.

How the values were obtained:
[1] = ATG_NF_kB_CIS: Attagene CIS-FACTORIAL HepG2 Assay for human Nuclear Factor Kappa B (NF-kB) (AID 2282991); conditions: HepG2 Attagene cis-factorial NF-kB reporter mRNA; actives raise or lower the signal
Summary of the method: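 HepG2 cells transfected with cis-promoter-driven reporter units, so endogenous transcription factor activity is measured. Reporter mRNA quantified 24 h after dosing by RT-PCR and capillary electrophoresis, with bidirectional fitting against DMSO.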

[2] = ATG_NRF2_ARE_CIS: Attagene CIS-FACTORIAL HepG2 Assay for human Nuclear Factor Erythroid 2 Related Factor 2 (NFR2) response to Antioxidant Response Elements (ARE) (AID 2282992); conditions: HepG2 Attagene ARE/NRF2 reporter, transcription factor activity; actives raise or lower the signal;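 as to AC50: reporter mRNA level measured by RT-PCR and capillary electrophoresis fluorescence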
Summary of the method: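 Fluorescence intensity of reporter-specific cDNA fragments, separated by capillary electrophoresis, reflects mRNA induction in transfected HepG2 cells at 24 h. Activity is fitted bidirectionally, DMSO serving as baseline.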

[3] = ATG_Oct_MLP_CIS: Attagene CIS-FACTORIAL HepG2 Assay for human Octamer-Binding Transcription Factor (Oct) (AID 2282993); conditions: HepG2 Attagene cis-factorial Oct reporter, mRNA; actives raise or lower the signal
Summary of the method: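 Using HepG2 cells bearing transfected cis-reporter constructs, mRNA induction was read after 24 h by fluorescent RT-PCR and capillary electrophoresis, with DMSO defining baseline for gain- or loss-of-signal fits.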

[4] = biological target: Cellular tumor antigen p53 (Homo sapiens) (UniProt P04637); assay: ATG_p53_CIS: Attagene CIS-FACTORIAL HepG2 Assay for human p53 Transcription Factor (AID 2282994); conditions: HepG2 p53 cis-element reporter, Attagene mRNA; actives raise or lower the signal
Summary of the method: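 Transiently transfected HepG2 (multiple cis reporter transcription units); exposure 24 h; reporter RNA via RT-PCR, 6-FAM extension, 2 h HpaI digest at 37 C, CE detection; DMSO baseline.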

[5] = biological target: human Peroxisome Proliferator-activated Receptor delta (PPARd), PPARD (gene 5467) (UniProt Q03181); assay: ATG_PPARd_TRANS: Attagene TRANS-FACTORIAL HepG2 Assay for human Peroxisome Proliferator-activated Receptor delta (PPARd) (AID 2283002; active = hit-call score of the fitted dose curve at least 0.9, where 1 is the maximum)
Summary of the method: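 Cell-based TRANS reporter: HepG2, transient MRTU transfection, 24 h exposure. Readout = reporter mRNA (RT-PCR/CE, 6-FAM). Gain-of-signal fit vs DMSO control.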

[6] = biological target: human Peroxisome Proliferator-activated Receptor alpha (PPARa), PPARA (gene 5465) (UniProt Q07869); assay: ATG_PPARa_TRANS: Attagene TRANS-FACTORIAL HepG2 Assay for human Peroxisome Proliferator-activated Receptor alpha (PPARa) (AID 2283001; active = hit-call score of the fitted dose curve at least 0.9, where 1 is the maximum;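 as to AC50: potency for gain of reporter signal over DMSO so agonist or activator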)
Summary of the method: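 Reporter transcripts quantified by RT-PCR plus capillary electrophoresis after 24 h treatment, fitted upward relative to DMSO. Cells: human HepG2 transiently carrying multiple GAL4-UAS reporter units driven by NR-Gal4 chimeras.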

Sequence of Cellular tumor antigen p53 (Homo sapiens) (P04637 whole entry, looked up): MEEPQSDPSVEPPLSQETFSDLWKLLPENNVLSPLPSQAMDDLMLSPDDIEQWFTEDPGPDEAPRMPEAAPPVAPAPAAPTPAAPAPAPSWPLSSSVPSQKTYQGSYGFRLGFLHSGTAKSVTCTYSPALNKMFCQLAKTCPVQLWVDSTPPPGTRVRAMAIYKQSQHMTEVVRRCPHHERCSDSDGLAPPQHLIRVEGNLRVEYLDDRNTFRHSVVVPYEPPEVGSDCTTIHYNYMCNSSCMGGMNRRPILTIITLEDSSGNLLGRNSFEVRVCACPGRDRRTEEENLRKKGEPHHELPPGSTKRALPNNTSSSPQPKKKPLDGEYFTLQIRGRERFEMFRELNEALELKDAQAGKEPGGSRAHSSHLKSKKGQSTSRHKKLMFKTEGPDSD
Sequence of human Peroxisome Proliferator-activated Receptor delta (PPARd), PPARD (gene 5467) (Q03181 whole entry, looked up): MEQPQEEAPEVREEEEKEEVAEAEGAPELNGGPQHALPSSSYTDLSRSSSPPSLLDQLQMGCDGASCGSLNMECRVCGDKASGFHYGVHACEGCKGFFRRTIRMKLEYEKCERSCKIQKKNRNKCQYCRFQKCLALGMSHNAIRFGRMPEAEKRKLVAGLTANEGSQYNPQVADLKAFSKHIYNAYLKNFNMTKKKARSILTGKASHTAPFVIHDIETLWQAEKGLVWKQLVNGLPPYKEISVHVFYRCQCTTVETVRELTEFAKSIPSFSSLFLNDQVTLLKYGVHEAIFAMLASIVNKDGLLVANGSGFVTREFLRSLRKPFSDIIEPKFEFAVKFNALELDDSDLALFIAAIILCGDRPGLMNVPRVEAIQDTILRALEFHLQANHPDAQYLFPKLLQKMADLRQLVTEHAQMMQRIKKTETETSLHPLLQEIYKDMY
Sequence of human Peroxisome Proliferator-activated Receptor alpha (PPARa), PPARA (gene 5465) (Q07869 whole entry, looked up, the tested form may be a part): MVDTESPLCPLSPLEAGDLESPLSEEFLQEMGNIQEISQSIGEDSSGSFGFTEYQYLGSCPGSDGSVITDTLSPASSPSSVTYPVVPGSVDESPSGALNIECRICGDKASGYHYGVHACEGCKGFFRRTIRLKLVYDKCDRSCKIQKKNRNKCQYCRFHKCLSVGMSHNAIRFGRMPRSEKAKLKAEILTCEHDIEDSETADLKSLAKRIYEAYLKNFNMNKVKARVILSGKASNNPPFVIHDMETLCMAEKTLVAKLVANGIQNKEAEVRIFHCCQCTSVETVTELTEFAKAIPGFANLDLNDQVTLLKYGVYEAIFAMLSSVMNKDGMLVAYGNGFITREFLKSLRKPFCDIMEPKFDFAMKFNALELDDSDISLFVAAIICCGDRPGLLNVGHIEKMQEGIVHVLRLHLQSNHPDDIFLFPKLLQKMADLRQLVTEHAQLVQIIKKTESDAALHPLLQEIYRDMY

SMILES: CCOP(=S)(OCC)O/N=C(\C#N)c1ccccc1
- outcome [1]: inactive
- AC50 [2]: 27.7 µM (active)
- outcome [3]: inactive
- outcome [4]: inactive
- outcome [5]: inactive

SMILES: COC(=O)c1cc(Oc2ccc(Cl)cc2Cl)ccc1[N+](=O)[O-]
- outcome [1]: inactive
- AC50 [2]: 56.8 µM (active)
- outcome [3]: inactive
- outcome [4]: inactive
- outcome [6]: inactive
- outcome [5]: inactive

SMILES: CN(C)[C@@H]1C(=O)C(C(N)=O)=C(O)[C@@]2(O)C(=O)C3=C(O)c4c(O)ccc(Cl)c4[C@@](C)(O)[C@H]3C[C@@H]12
- outcome [1]: inactive
- AC50 [2]: 20.3 µM (active)
- outcome [3]: inactive
- outcome [4]: inactive
- outcome [6]: inactive
- outcome [5]: inactive

SMILES: CCOc1cc(C=O)ccc1O
- outcome [1]: inactive
- outcome [2]: inactive
- outcome [3]: inactive
- outcome [4]: inactive
- outcome [6]: inactive
- outcome [5]: inactive

SMILES: N#CCC#N
- outcome [1]: inactive
- outcome [2]: inactive
- outcome [3]: inactive
- outcome [4]: inactive
- outcome [6]: inactive
- outcome [5]: inactive

SMILES: CC1(C)[C@H](/C=C2\CCSC2=O)[C@@H]1C(=O)OCc1coc(Cc2ccccc2)c1
- outcome [1]: inactive
- AC50 [2]: 35.8 µM (active)
- outcome [3]: inactive
- outcome [4]: inactive
- outcome [6]: inactive
- outcome [5]: inactive

SMILES: c1cc[c]([Sb]([c]2ccccc2)[c]2ccccc2)cc1
- outcome [1]: inactive
- AC50 [2]: 70.3 µM (active)
- outcome [3]: inactive
- outcome [4]: inactive
- outcome [6]: inactive
- outcome [5]: inactive

SMILES: CC(c1ccccc1)(c1ccc(O)cc1)c1ccc(O)cc1
- AC50 [1]: 14.6 µM (active)
- AC50 [2]: 11.1 µM (active)
- AC50 [3]: 11.1 µM (active)
- AC50 [4]: 16.2 µM (active)
- outcome [5]: inactive

SMILES: C=CC(=O)[O][Sn]([CH2]CCC)([CH2]CCC)[CH2]CCC
- outcome [1]: inactive
- AC50 [2]: 0.111 µM (active)
- AC50 [3]: 0.348 µM (active)
- outcome [4]: inactive
- AC50 [6]: 0.599 µM (active)
- outcome [5]: inactive

SMILES: N#Cc1ccccc1Cl
- outcome [1]: inactive
- outcome [2]: inactive
- outcome [3]: inactive
- outcome [4]: inactive
- outcome [6]: inactive
- outcome [5]: inactive

SMILES: OC(c1ccc(Cl)cc1)(c1ccc(Cl)cc1)c1cccnc1
- outcome [1]: inactive
- AC50 [2]: 11.1 µM (active)
- outcome [3]: inactive
- outcome [4]: inactive
- outcome [5]: inactive

SMILES: Brc1c(Br)c(Br)c(Oc2c(Br)c(Br)c(Br)c(Br)c2Br)c(Br)c1Br
- outcome [1]: inactive
- outcome [2]: inactive
- outcome [3]: inactive
- outcome [4]: inactive
- outcome [6]: inactive
- outcome [5]: inactive

SMILES: CC(C)[N+](=O)[O-]
- outcome [1]: inactive
- outcome [2]: inactive
- outcome [3]: inactive
- outcome [4]: inactive
- outcome [5]: inactive

SMILES: FC(F)OCC(F)(F)C(F)(F)F
- outcome [1]: inactive
- outcome [2]: inactive
- outcome [3]: inactive
- outcome [4]: inactive
- outcome [5]: inactive

SMILES: CN(CCCC(O)c1cccnc1)N=O (stereo not given)
- outcome [1]: inactive
- outcome [2]: inactive
- outcome [4]: inactive
- outcome [6]: inactive

SMILES: COc1nn(C(=O)NS(=O)(=O)c2ccccc2OC(F)(F)F)c(=O)n1C
- outcome [1]: inactive
- outcome [2]: inactive
- outcome [3]: inactive
- outcome [5]: inactive

SMILES: CC(O)(CS(=O)(=O)c1ccc(F)cc1)C(=O)Nc1ccc(C#N)c(C(F)(F)F)c1 (stereo not given)
- outcome [1]: inactive
- AC50 [2]: 94.5 µM (active)
- outcome [4]: inactive
